# Experimental data: PubChem BioAssay AID1572 (National Center for Advancing Translational Sciences (NCATS), 2009)
# Inconclusive results are not listed. Where a call stands in place of a potency, no number is given. Active and inactive are the calls of the source. Calls follow the shape of the dose curve; as a rule, active = well fitted curve in either direction with a large enough effect; inconclusive = small, poorly fitted or top-dose-only effect; inactive = flat fitted curve, though single readings scatter.
# Experiment: Total Fluorescence Confirmation Counterscreen for Inhibitors of the Interaction of Thyroid Hormone Receptor and Steroid Receptor Coregulator 2
# Conditions: Texas Red total fluorescence, TRbeta/SRC2 FP artifact counterscreen; series mostly up to 92.2 µM
# Procedure, shortened: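 Flags fluorescent or light-absorbing compounds: after 5 hr at ambient temperature, 0.6 uM TRbeta LBD plus 20 nM SRC2 Texas Red (1uM T3, 5% DMSO) read at 555/632 nm; TF = S + 2P from parallel and perpendicular channels.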
row,Structure (SMILES),Potency
1,COc1ccc(CN2C(=O)Cc3c2nc(N)c2c(N)nc(N4CCCCC4)c(C#N)c32)cc1,inactive
2,O=C(O)/C=C/C(=O)Nc1ccc(SC(F)(F)C(F)(F)C(F)(F)F)cc1,inactive
3,CCSc1ncc(Cl)c(C(=O)Nc2nc3ccc(OC)cc3s2)n1,inactive
4,Cc1cc2c(NC(=O)Nc3ccccc3)cccc2nn1,inactive
5,Cc1ccccc1Nc1cc2ccccc2c(=O)[nH]1,inactive
6,CS(=O)(=O)c1ccc(C(=O)OCC(=O)NC23CC4CC(CC(C4)C2)C3)cc1[N+](=O)[O-],inactive
7,CN(CCO)c1nc(N)c2c(N)nc3c(c2c1C#N)CC(=O)N3C1CCCC1,inactive
8,Cc1cc2ccccc2n1CCNC(=O)C(C)Oc1ccccc1 (centres undefined),inactive
9,CCCCOc1ccc(C(=O)CCN2CCOCC2)cc1,inactive
